From the supplement of paper PMC7156485

Test system: TDF
Experiment: cell number relative to DMSO (% of DMSO); higher = more cells (less growth inhibition / toxicity)
Conditions: concentration: 10 µM; 24 h
Method in brief: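 Cell number or H1.0 nuclear intensity appears as percent of the plate control, based on the median of replicates. Measurements came from HCC1569 and TDF cells exposed in triplicate to compounds at 10 µM for 24 h at 37 °C, then imaged in six fields per well at ×10. Positional effects were smoothed out of HCC1569 values.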
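Note: TDF denotes transformed human dermal fibroblasts of mesenchymal origin.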

SMILES	cell number
CCC1=CC2CN3CCc4c([nH]c5ccccc45)C(C(=O)OC)(C2)C13 (configuration not stated) [Catharanthine]	94.7
CCCN1CCc2cccc3c2C1Cc1ccc(O)c(O)c1-3.Cl (stereo not drawn) [R(-)-Propylnorapomorphine hydrochloride]	91.8
Br.Br.CN(C)CCN(C)CCc1ccc(Cl)c(Cl)c1	102
CC1(C(=O)O)C2CCC(O2)C1(C)C(=O)O (configuration not stated) [Cantharidic Acid]	13.6
O=c1[nH]c2ccccc2n1CCCN1CCC(n2c(=O)[nH]c3cc(Cl)ccc32)CC1 [Domperidone]	98.7
CCC(C(=O)O)C1OC(C(C)C(O)C(C)C(=O)C(CC)C2OC3(C=CC(O)C4(CCC(C)(C5CCC(O)(CC)C(C)O5)O4)O3)C(C)CC2C)C(C)CC1C (configuration not stated) [Narasin]	84.4
Cl.Oc1ccc2c3c1OC1c4[nH]c5ccccc5c4CC4(O)C(C2)N(CC2CC2)CCC314 (configuration not stated) [Naltrindole.HCl]	99.3
NC(=NN=Cc1ccc(-c2cccc([N+](=O)[O-])c2)o1)N[N+](=O)[O-] [ERK Inhibitor III]	101
C=C1CC2C(CCC3(C)C(=O)CCC23)C2(C)C=CC(=O)C=C12 (configuration not stated) [Exemestane]	97.4
CC12NC(Cc3ccccc31)c1ccccc12.O=C(O)C=CC(=O)O (single isomer, unassigned; (+)) [(+)-MK-801 hydrogen maleate]	99
NC(=S)NN=Cc1coc2ccccc2c1=O.[Cl][Cu][Cl]	86
CN1C(=O)C23CC4=CC=CC(O)C4N2C(=O)C1(CO)SS3 (configuration not stated) [Gliotoxin]	0.3
